Of roughly 8,800 targets only a part is listed; those with a hit were picked by preference. About 0.5% of all pairs of compound and target were hits.
Experiments:
Assay in all cases: log2 fold change, soluble protein after heating vs DMSO (PISA); higher = thermal stabilisation; K562 lysate, 10 uM; active = over 0.2 and 3.5 SD of the protein, either way, in both replicates (recomputed)
alvocidib = compound: CN1CC[C@H](c2c(O)cc(O)c3c(=O)cc(-c4ccccc4Cl)oc23)[C@H](O)C1 [alvocidib]
How it was run: (§1)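 Soluble protein was defined as the supernatant remaining after 21,000xg for 90 min, following pooling of heated aliquots and adjustment to 0.5% NP-40 at 4°C. Before that, crude K562 extract at 1 mg/mL protein in PBS pH 7.4 with 1 mM MgCl2 was treated with 10 μM compound for 30 min and heated for 3 min across 48°C-58°C. Quantification used TMTpro 16plex LC-MS/MS with channel sums equalised, and values are log-two fold changes in thermal stability relative to solvent controls from duplicates.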

Tubastatin A = compound: CN1CCc2c(c3ccccc3n2Cc2ccc(C(=O)NO)cc2)C1 [Tubastatin A]
How it was run: as §1

[1] = compound: CNC(=O)C1=CC=CC=C1NC2=NC(=NC=C2Cl)NC3=C(C=C(C=C3)N4CCOCC4)OC
How it was run: as §1

defactinib = compound: CNC(=O)c1ccc(Nc2ncc(C(F)(F)F)c(NCc3nccnc3N(C)S(C)(=O)=O)n2)cc1 [defactinib]
How it was run: as §1

[2] = compound: CNc1nc(-c2ccc3c(N)n[nH]c3c2)cc(N2C[C@@H](C(=O)NC3CCCCC3)CC[C@H]2C)n1
How it was run: as §1

encorafenib = compound: COC(=O)N[C@@H](C)CNc1nccc(-c2cn(C(C)C)nc2-c2cc(Cl)cc(NS(C)(=O)=O)c2F)n1 [encorafenib]
How it was run: as §1

[3] = compound: COC(=O)[C@H](CCSC)NC(=O)C1=C(C=C(C=C1)NC[C@H](CS)N)C2=CC=CC=C2
How it was run: as §1

alisertib = compound: COc1cc(Nc2ncc3c(n2)-c2ccc(Cl)cc2C(c2c(F)cccc2OC)=NC3)ccc1C(=O)O [alisertib]
How it was run: as §1

[4] = compound: COc1cc2nc(-c3cc(F)ccc3O)nc(N[C@@H]3CNC[C@H]3C(C)(C)O)c2cc1OC
How it was run: as §1

gefitinib = compound: COc1cc2ncnc(Nc3ccc(F)c(Cl)c3)c2cc1OCCCN1CCOCC1 [gefitinib]
How it was run: as §1

Measured: log2 fold change

UGDH (UniProt O60701)
Chain of UniProt O60701 (O60701 whole entry, looked up): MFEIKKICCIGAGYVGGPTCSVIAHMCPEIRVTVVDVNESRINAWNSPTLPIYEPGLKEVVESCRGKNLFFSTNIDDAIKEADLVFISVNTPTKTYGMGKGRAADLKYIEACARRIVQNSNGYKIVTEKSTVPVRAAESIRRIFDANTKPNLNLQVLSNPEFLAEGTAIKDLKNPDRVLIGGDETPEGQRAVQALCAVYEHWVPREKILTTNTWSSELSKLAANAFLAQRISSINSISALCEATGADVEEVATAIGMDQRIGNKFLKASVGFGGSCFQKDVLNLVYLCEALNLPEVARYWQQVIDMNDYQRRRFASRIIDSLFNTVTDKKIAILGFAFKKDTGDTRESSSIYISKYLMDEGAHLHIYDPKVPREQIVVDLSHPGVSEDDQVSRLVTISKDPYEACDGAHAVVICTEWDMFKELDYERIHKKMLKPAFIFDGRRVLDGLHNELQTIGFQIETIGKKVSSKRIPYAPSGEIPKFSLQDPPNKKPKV
inactive: alvocidib 0.023 | Tubastatin A -0.151 | [1] 0.015 | defactinib 0.071 | [2] -0.132 | encorafenib 0.047 | [3] 0.037 | alisertib -0.025 | [4] -0.004 | gefitinib -0.042

TFIP11 (UniProt Q9UBB9)
inactive: alvocidib -0.013 | Tubastatin A -0.135 | [1] 0.024 | defactinib 0.061 | [2] -0.023 | encorafenib 0.042 | alisertib 0.062 | [4] 0.013 | gefitinib -0.041
active: [3] 0.381

UBE3C (UniProt Q15386)
inactive: alvocidib 0 | Tubastatin A -0.084 | [1] 0.023 | defactinib 0.033 | [2] 0.024 | encorafenib 0.076 | [3] -0.145 | alisertib 0.022 | [4] 0 | gefitinib -0.026

TROAP (UniProt Q12815)
inactive: alvocidib -0.042 | Tubastatin A -0.043 | [1] 0.022 | defactinib 0.021 | [2] 0.076 | encorafenib -0.193 | [3] 0.217 | alisertib -0.09 | [4] -0.171 | gefitinib -0.015

TUBAL3 (UniProt A6NHL2)
Chain of UniProt A6NHL2 (A6NHL2 whole entry, looked up): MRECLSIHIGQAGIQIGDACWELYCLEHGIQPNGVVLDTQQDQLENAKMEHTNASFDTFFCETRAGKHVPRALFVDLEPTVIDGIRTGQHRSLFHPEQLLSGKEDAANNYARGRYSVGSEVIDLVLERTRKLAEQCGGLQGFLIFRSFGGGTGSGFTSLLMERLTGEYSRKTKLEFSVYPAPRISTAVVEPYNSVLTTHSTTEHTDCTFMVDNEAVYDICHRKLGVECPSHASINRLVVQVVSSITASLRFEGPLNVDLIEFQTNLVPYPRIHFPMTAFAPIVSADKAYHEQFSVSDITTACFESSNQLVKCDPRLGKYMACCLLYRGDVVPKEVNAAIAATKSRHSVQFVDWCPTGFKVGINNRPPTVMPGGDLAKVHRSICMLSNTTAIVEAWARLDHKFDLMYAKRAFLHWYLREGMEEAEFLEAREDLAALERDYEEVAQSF
inactive: alvocidib -0.276 | Tubastatin A 0.109 | [1] -0.179 | defactinib -0.093 | [2] 0.039 | encorafenib 0.03 | [3] 0.032 | alisertib 0.135 | [4] 0.088 | gefitinib -0.057

TPM4 isoform 2 (UniProt P67936)
Chain of UniProt P67936 (P67936 whole entry, looked up): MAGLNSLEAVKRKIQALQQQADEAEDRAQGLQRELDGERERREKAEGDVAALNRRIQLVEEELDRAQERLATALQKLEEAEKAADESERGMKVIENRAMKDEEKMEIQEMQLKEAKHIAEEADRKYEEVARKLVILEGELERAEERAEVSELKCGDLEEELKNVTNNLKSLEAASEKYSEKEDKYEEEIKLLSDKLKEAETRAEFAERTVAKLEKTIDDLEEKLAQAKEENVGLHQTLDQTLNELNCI
inactive: alvocidib 0.062 | Tubastatin A 0.03 | [1] -0.027 | defactinib -0.059 | [2] 0.028 | encorafenib -0.004 | [3] -0.077 | alisertib -0.098 | [4] -0.01 | gefitinib -0.004

TPM1 isoform 4 (UniProt P09493)
Chain of UniProt P09493 (P09493 whole entry, looked up): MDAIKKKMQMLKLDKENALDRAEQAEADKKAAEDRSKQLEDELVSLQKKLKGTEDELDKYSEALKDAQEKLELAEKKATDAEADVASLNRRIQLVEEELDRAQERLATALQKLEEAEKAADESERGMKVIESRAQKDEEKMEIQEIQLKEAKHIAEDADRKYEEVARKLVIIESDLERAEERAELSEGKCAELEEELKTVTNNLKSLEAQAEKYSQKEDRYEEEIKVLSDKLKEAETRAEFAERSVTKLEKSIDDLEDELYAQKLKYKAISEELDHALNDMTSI
inactive: alvocidib 0.017 | Tubastatin A 0.073 | [1] -0.013 | defactinib -0.031 | [2] -0.12 | encorafenib 0.02 | [3] -0.088 | alisertib 0.035 | [4] -0.012 | gefitinib 0.008

TBL3 (UniProt Q12788)
inactive: alvocidib -0.019 | Tubastatin A -0.08 | [1] 0.014 | defactinib 0.016 | [2] 0.01 | encorafenib -0.021 | [3] 0.072 | alisertib 0.015 | [4] 0.006 | gefitinib -0.123

TRIM65 (UniProt Q6PJ69)
Chain of UniProt Q6PJ69 (Q6PJ69 whole entry, looked up): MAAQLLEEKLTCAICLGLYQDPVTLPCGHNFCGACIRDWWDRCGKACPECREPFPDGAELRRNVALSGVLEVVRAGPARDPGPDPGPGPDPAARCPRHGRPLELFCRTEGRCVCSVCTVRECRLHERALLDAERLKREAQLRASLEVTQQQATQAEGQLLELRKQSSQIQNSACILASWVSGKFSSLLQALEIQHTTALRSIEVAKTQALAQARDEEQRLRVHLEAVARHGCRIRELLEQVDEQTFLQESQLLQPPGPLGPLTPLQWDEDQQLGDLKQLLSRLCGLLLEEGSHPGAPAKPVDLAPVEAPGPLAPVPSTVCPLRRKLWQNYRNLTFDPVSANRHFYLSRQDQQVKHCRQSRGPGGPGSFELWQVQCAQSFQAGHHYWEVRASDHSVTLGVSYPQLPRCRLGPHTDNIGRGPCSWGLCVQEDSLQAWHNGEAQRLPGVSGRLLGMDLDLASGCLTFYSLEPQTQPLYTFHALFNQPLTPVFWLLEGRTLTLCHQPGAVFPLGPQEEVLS
inactive: alvocidib -0.11 | Tubastatin A 0.025 | [1] -0.044 | defactinib 0.024 | [2] -0.014 | encorafenib -0.002 | [3] 0.089 | alisertib -0.02 | [4] 0.023 | gefitinib 0.003

TPD52L2 isoform 7 (UniProt O43399)
Chain of UniProt O43399 (O43399 whole entry, looked up): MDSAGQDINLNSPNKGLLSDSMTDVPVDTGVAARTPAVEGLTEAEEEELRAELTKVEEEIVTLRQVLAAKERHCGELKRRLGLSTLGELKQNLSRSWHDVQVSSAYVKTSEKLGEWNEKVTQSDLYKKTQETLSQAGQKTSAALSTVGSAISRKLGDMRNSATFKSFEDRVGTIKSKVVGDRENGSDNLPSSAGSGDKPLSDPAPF
inactive: alvocidib -0.043 | Tubastatin A 0.062 | [1] -0.005 | defactinib 0.023 | [2] 0.086 | encorafenib -0.026 | [3] 0.008 | alisertib -0.01 | [4] 0.037 | gefitinib 0.02

UFM1 (UniProt P61960)
Chain of UniProt P61960 (P61960 whole entry, looked up): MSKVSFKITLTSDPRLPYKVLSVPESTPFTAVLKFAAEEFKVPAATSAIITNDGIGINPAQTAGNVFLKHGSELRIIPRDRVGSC
inactive: alvocidib 0.253 | Tubastatin A 0.102 | [1] 0.037 | defactinib 0.136 | [2] 0.088 | encorafenib 0.023 | [3] -0.076 | alisertib 0.038 | [4] -0.08 | gefitinib -0.116

TOPBP1 (UniProt Q92547)
Chain of UniProt Q92547 (Q92547 whole entry, looked up): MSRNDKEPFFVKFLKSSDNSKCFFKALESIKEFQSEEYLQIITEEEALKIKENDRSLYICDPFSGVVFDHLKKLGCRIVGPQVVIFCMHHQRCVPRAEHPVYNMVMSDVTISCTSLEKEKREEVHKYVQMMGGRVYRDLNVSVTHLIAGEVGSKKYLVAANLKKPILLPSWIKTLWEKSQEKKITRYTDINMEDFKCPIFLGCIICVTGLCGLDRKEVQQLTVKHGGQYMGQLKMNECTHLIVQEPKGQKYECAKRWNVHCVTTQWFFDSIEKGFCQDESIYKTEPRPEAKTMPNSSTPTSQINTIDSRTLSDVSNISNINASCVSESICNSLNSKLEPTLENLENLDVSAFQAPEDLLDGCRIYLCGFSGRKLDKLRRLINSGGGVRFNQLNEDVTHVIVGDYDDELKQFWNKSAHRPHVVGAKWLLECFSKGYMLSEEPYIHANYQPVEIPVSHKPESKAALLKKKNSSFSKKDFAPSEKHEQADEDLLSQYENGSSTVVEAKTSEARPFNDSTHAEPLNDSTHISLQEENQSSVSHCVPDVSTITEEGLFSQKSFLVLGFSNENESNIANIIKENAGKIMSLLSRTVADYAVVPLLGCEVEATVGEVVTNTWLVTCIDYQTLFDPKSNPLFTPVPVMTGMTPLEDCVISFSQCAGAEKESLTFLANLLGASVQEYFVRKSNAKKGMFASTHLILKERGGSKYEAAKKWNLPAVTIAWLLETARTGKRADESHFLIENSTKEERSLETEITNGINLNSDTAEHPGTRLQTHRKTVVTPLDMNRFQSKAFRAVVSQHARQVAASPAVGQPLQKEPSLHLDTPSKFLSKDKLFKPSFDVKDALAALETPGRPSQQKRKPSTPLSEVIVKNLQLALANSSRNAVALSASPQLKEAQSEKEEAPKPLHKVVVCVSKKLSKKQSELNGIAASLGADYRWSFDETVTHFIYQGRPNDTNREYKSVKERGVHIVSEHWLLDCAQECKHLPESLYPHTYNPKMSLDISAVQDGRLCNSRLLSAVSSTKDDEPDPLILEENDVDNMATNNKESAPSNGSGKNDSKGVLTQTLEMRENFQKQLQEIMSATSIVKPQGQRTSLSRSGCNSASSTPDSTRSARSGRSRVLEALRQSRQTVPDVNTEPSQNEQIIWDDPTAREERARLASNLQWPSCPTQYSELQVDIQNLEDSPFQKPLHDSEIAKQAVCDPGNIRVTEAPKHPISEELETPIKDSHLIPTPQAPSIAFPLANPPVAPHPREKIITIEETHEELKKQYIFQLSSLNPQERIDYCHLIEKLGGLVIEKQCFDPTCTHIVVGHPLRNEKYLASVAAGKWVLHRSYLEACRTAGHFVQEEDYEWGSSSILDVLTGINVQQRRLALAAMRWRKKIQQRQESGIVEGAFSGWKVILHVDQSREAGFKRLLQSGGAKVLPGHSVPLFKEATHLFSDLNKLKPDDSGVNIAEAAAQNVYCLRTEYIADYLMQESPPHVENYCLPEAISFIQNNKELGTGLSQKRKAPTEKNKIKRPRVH
inactive: alvocidib 0.024 | Tubastatin A -0.067 | [1] 0.033 | defactinib 0.047 | [2] 0.01 | encorafenib -0.024 | [3] 0.108 | alisertib -0.039 | [4] 0.034 | gefitinib 0.008

TIMELESS (UniProt Q9UNS1)
Chain of UniProt Q9UNS1 (Q9UNS1 whole entry, looked up): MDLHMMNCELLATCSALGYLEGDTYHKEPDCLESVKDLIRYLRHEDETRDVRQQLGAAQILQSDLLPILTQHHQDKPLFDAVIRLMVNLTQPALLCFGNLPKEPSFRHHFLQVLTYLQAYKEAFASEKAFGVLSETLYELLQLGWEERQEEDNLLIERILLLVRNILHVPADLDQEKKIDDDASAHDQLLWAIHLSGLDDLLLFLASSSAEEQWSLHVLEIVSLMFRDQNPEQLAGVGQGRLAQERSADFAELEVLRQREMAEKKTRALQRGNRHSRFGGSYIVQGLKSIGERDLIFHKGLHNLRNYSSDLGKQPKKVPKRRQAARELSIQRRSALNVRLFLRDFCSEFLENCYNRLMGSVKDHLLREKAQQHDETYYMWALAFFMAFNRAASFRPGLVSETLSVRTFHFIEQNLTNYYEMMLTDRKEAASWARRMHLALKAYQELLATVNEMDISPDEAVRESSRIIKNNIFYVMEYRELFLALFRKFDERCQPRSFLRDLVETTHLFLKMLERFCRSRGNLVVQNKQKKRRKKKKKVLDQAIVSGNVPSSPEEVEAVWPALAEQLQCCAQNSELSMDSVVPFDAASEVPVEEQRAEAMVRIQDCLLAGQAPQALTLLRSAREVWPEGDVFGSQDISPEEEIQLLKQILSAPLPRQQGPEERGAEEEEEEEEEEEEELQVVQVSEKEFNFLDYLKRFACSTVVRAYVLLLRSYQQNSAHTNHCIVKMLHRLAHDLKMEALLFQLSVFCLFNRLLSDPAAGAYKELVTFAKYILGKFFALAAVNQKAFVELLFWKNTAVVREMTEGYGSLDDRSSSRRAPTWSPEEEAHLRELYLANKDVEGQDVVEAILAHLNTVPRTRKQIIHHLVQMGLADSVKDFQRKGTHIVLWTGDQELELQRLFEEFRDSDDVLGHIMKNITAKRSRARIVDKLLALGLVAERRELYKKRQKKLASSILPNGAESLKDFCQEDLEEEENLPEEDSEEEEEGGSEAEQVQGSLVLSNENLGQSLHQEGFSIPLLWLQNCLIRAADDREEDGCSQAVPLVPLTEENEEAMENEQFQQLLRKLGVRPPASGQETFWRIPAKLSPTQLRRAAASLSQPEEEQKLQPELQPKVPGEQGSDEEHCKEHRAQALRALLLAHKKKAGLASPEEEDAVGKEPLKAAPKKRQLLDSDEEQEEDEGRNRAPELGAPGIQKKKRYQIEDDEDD
inactive: alvocidib -0.017 | Tubastatin A -0.149 | [1] 0.031 | defactinib 0 | [2] -0.039 | encorafenib 0.039 | [3] 0.105 | alisertib -0.011 | [4] 0.049 | gefitinib 0.017

TTI1 (UniProt O43156)
inactive: alvocidib 0 | Tubastatin A -0.163 | [1] 0.015 | defactinib 0.022 | [2] -0.035 | encorafenib 0.022 | [3] 0.026 | alisertib -0.013 | [4] -0.011 | gefitinib -0.016

Reference: the supplement of paper PMC10849652
